Shown are actives, neighbours in structure and some others; about 1.4% of the full set was active somewhere.
FXIa mix inh: FXIa protease inhibitors in compound pools, primary screen, biochemical, 10-compound mixtures. Coagulation factor XI (Homo sapiens), P03951. purified FXIa, fluorogenic substrate, pooled mixtures. inhibition, % at 5 µM. 0.19% of 62,000 active. AID 680, 2007;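 note: each value is inhibition by a whole ten-compound pool holding the compound; 0% = enzyme with no mixture and 100% = wells lacking enzyme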
FXIIa inh mix: human factor XIIa inhibitors, primary screen, biochemical, pooled compound mixtures, fluorogenic substrate. AID 684, 2007. purified FXIIa. Coagulation factor XII (Homo sapiens), P00748. 0.2% of 62,000 active. inhibition, % at 5 µM;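 note: 0% = enzyme without compound and 100% = no enzyme blank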
C1s block: complement C1s protease inhibitors, primary screen, biochemical, 10-compound mixtures | Complement C1s subcomponent (Homo sapiens), P09871 | purified C1s, fluorogenic AMC substrate, pooled mixtures | mean inhibition % of two 10-compound mixtures (active compounds read high), % at 5 µM (by protocol) | 0.16% of 62,000 active | AID 538, 2006;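 active = inhibition above 20% in each of the two 10-compound mixture wells holding the compound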;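 note: 0% = enzyme wells lacking compound mixture and 100% = no-enzyme blank wells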
PLAP act: PLAP enzyme activators, biochemical, luminescence, HTS; purified PLAP enzyme, luminescent substrate read-out; active compounds read high; activation fold at 20 µM; 1.2% of 96,000 active; AID 696, 2007; in the data active = activation fold above about 2
HePTP inhibitor: inhibitors of human HePTP phosphatase, primary screen, biochemical, absorbance, leukemia target; Tyrosine-protein phosphatase non-receptor type 7 (Homo sapiens), P35236; recombinant HePTP phosphatase activity, OD absorbance; inhibition, % at 20 µM; 0.64% of 110,000 active; AID 521, 2006; in the data active = inhibition above about 50%;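 note: plate controls were vehicle for no effect and reference inhibitor for full effect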
Target sequence (P35236 whole entry, looked up): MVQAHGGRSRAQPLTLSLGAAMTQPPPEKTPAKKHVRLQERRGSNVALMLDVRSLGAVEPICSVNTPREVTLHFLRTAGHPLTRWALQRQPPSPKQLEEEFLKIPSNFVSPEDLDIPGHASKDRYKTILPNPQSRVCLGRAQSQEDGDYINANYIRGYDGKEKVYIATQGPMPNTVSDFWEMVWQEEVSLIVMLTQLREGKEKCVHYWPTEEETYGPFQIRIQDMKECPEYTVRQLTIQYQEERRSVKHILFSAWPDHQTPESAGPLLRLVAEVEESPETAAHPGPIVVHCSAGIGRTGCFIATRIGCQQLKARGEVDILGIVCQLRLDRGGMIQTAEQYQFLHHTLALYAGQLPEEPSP
Cathepsin G inh: human cathepsin G inhibitors, primary screen, biochemical, pooled compound mixtures, AMC fluorescence. 0.2% of 62,000 active. inhibition, % at 5 µM (by protocol). purified enzyme, AMC-tetrapeptide fluorescence. P08311. AID 581, 2007;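 active = inhibition above 20% in each of the two mixture wells holding the compound; inactive = inhibition of 20% or less in either well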;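 note: 0% = enzyme control without mixture and 100% = blank lacking enzyme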
Active calls of the source: *; · = no result shown. Cut-off read from the data, not from the text of the source, unless noted: active = inhibition above about 20% (passing the limit was not always enough); inactive = the rest.

SMILES	FXIa mix inh	FXIIa inh mix	C1s block	PLAP act	HePTP inhibitor	Cathepsin G inh
O=C(COc1ccc2ccccc2c1)N1CCN(C2CC3CCC2C3)CC1 (stereo unspecified)	·	·	·	·	4.0	·
COc1cc(/C=C/c2nc3ccccc3c(=O)n2-c2ccccc2)ccc1O	·	·	·	·	10.3	·
COc1ccccc1CN1CCCCC1c1cccnc1 (stereo unspecified)	5.1	0.3	58.9*	1.1	5.7	9.9
O=C1NC(=S)N(c2ccccc2)C(=O)/C1=C/c1ccco1	·	·	·	·	102.3*	·
CCC(=NCCCn1ccnc1)c1c(O)n(Cc2ccccc2)c(=O)[nH]c1=O	·	·	·	2.1*	·	·
Oc1ccc(/C=N/NP(=S)(c2ccccc2)c2ccccc2)cc1O	·	·	·	0.6	·	·
COc1ccc(N2C(=O)/C(=C/c3ccc(I)o3)C(=O)NC2=S)cc1	·	·	·	·	101.0*	·
Oc1ccc(/C=N/NP(=S)(c2ccccc2)c2ccccc2)c(O)c1O	·	·	·	2.4*	·	·
Oc1ccc(Br)cc1CN1CCN(Cc2ccc(F)cc2)CC1	·	·	·	·	-11.3	·
Cc1ccc(/C=C2/C(=O)NC(=O)N(c3ccc(Cl)cc3)C2=O)o1	·	·	·	·	-3.0	·
COc1ccc(-c2nc3ccccc3c(=O)n2-c2cccc(C)n2)cc1	·	·	·	·	8.2	·
COc1ccccc1CN1CCNCC1	·	·	·	·	4.2	·
C=CCN1C(=O)/C(=C\C=C\c2ccco2)C(=O)NC1=S	·	·	·	·	102.3*	·
O=C1NC(=O)N(c2ccccc2)C(=O)/C1=C/c1ccoc1	·	·	·	·	6.8	·
CCOc1ccc(CN2CCN(Cc3ccccc3)CC2)cc1	·	·	·	·	-1.0	·
CCN1C(=O)/C(=C/c2ccoc2)C(=O)NC1=S	·	·	·	·	102.0*	·
CN1C(=O)/C(=C/c2cccn2-c2ccc3ccccc3c2)C(=O)NC1=S	·	·	·	0.9	·	·
O=C1NC(=S)N(c2ccccc2F)C(=O)C1=Cc1ccco1	·	·	·	·	102.9*	·
CCc1ccc(N2C(=O)NC(=O)/C(=C/C=C/c3ccco3)C2=O)cc1	·	·	·	·	32.7	·
CN1C(=O)NC(=O)/C(=C/c2ccc(-c3cccc(C(=O)O)c3)o2)C1=O	·	·	·	·	1.4	·
Oc1c(Br)cc(Br)cc1CN1CCN(Cc2ccccc2)CC1	·	·	·	2*	·	·
CN1C(=O)NC(=O)/C(=C/c2ccc(-c3cccc([N+](=O)[O-])c3)o2)C1=O	·	·	·	·	-1.1	·
CCN1C(=O)/C(=C/c2cccn2C)C(=O)NC1=S	·	·	·	·	100.0*	·
N#CCCOCC#CCN1CCCCC1	·	·	·	·	-12.1	·
CCOC(=O)c1cc(C)n(CCc2cnc[nH]2)c1C	·	·	·	2.4*	-2.0	·
CC(C)c1ccc(N2C(=O)CC(=O)NC2=S)cc1	·	·	·	·	1.4	·
Cc1ccccc1-n1c(O)c(C=C2C=CC=N2)c(=O)[nH]c1=S	·	·	·	·	103.4*	·
O=C1NC(=O)N(c2ccc(Cl)cc2)C(=O)/C1=C/c1ccc(Br)o1	·	·	·	·	100.1*	·
C=CCN1C(=O)/C(=C\c2cccn2-c2ccc([N+](=O)[O-])cc2)C(=O)NC1=S	·	·	·	·	102.0*	·
O=C1NC(=S)N(c2ccc(F)cc2)C(=O)/C1=C/c1ccc(Br)o1	·	·	·	·	104.3*	·
